In assay [1] the target is T1, Ephrin type-B receptor 2 (Homo sapiens) (UniProt P29323).
T1 sequence (whole entry): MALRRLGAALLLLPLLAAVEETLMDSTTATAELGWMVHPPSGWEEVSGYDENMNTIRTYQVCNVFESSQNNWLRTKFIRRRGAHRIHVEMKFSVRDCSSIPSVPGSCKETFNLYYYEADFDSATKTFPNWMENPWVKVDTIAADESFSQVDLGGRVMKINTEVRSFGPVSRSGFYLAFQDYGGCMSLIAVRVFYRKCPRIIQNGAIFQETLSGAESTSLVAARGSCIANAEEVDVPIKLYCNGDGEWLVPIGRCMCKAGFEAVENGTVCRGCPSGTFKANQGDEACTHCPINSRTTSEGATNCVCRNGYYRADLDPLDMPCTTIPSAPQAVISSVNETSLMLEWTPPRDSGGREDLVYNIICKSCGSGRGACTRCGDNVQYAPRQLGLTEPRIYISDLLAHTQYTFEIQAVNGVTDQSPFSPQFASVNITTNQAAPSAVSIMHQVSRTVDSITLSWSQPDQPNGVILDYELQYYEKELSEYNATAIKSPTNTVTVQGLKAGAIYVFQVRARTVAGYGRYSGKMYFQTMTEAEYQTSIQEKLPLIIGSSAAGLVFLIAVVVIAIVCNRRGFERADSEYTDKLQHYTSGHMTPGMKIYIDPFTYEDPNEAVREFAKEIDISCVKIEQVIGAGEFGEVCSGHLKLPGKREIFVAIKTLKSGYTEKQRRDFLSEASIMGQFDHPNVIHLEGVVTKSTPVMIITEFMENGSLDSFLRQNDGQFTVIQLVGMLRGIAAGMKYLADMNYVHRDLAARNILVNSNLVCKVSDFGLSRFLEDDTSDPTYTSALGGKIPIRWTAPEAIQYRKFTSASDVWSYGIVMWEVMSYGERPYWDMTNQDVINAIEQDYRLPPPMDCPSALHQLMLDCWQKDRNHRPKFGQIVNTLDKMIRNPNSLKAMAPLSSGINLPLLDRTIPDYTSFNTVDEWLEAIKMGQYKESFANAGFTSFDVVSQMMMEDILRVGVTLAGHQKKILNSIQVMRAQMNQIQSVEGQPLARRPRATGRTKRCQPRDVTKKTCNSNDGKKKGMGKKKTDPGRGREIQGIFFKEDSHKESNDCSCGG
The settings on record: at 1 µM.

Assay [2] has as its target T2, Ephrin type-B receptor 3 (Homo sapiens) (UniProt P54753).
T2 sequence (whole entry): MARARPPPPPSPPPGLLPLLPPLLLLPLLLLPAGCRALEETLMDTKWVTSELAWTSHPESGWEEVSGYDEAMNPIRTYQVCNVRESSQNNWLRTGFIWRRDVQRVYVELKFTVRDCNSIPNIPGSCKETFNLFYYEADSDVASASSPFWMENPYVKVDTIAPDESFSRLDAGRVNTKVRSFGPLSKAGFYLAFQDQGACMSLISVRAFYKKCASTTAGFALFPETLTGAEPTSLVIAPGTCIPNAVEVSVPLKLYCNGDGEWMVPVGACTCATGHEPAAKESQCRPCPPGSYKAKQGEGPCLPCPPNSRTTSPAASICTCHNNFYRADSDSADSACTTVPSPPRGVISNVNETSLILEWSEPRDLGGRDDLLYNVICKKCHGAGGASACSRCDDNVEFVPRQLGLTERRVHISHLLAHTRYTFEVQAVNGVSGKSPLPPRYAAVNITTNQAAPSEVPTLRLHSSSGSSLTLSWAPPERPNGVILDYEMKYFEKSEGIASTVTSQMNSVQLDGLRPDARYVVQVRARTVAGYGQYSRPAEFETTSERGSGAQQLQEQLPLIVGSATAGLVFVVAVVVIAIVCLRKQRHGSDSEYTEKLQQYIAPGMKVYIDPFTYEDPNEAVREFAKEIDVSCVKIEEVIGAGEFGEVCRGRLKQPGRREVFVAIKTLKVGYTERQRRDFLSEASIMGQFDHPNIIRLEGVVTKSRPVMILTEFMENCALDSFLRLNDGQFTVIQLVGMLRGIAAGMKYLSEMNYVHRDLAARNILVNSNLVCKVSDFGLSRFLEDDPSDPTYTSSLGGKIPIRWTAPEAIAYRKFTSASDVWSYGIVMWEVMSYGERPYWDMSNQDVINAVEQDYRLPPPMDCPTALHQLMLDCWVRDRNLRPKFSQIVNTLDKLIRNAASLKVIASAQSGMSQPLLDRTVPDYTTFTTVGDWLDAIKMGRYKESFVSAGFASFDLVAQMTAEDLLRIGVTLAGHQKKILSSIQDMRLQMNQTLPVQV
The settings on record: at 0.1 µM.

The target in assay [3] is T2, Ephrin type-B receptor 3 (Homo sapiens). The settings on record: at 1 µM.
Assay [4] has as its target T3, Ephrin type-B receptor 4 (Homo sapiens) (UniProt P54760).
T3 sequence (whole entry): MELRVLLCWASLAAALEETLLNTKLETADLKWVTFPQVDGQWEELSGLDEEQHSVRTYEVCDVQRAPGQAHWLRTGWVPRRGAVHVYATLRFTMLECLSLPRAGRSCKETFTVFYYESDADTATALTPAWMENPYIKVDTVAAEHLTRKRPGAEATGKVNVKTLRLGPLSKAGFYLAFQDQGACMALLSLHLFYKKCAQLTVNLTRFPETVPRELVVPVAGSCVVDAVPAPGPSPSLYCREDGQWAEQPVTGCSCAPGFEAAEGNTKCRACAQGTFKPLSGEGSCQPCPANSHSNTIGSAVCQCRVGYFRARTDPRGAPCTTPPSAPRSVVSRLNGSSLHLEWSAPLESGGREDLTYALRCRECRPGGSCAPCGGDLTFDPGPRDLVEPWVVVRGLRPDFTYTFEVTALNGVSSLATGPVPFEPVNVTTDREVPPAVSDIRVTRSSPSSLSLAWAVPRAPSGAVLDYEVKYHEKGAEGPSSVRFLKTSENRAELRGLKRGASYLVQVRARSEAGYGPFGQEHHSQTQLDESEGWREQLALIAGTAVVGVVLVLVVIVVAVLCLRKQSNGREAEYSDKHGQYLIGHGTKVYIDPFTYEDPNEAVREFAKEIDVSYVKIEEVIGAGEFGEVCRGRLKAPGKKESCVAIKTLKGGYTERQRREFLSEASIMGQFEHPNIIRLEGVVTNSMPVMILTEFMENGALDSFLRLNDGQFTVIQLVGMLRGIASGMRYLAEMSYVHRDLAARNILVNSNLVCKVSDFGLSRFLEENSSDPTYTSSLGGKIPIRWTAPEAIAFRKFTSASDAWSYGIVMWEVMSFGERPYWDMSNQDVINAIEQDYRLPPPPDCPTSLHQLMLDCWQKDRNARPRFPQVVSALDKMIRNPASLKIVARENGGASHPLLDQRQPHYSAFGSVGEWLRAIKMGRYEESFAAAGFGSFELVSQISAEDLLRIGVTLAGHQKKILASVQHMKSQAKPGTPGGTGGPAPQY
The settings on record: at 0.1 µM.

Assay [5] concerns the target T3, Ephrin type-B receptor 4 (Homo sapiens). Particulars: at 1 µM.
Assay [6] concerns the target Receptor tyrosine-protein kinase erbB-2 (Homo sapiens) (UniProt P04626). The settings on record: at 0.1 µM.
The target is the same in assay [7]. Particulars: at 1 µM.
For assay [8], the target named is Receptor tyrosine-protein kinase erbB-4 (Homo sapiens) (UniProt Q15303). The settings on record: at 0.1 µM.
For assay [9] the target is unchanged. The settings on record: at 1 µM.
For assay [10], the target named is Tyrosine-protein kinase Fer (Homo sapiens) (UniProt P16591). The settings on record: at 0.1 µM.
Assay [11] shares this target. The settings on record: at 1 µM.
The target of assay [12] is Tyrosine-protein kinase Fes/Fps (Homo sapiens) (UniProt P07332). Particulars: at 0.1 µM.
Assay [13] has the same target. The settings on record: at 1 µM.
Assay [14] addresses Fibroblast growth factor receptor 1 (Homo sapiens) (UniProt P11362). Particulars: at 0.1 µM.
Assay [15] shares this target. The settings on record: at 1 µM.
The target in assay [16] is Fibroblast growth factor receptor 2 (Homo sapiens) (UniProt P21802). The settings on record: at 0.1 µM.
For assay [17] the target is unchanged. Particulars: at 1 µM.
The target of assay [18] is Fibroblast growth factor receptor 3 (Homo sapiens) (UniProt P22607). The settings on record: at 0.1 µM.
Assay [19] shares this target. The settings on record: at 1 µM.
Assay [20] deals with Fibroblast growth factor receptor 4 (Homo sapiens) (UniProt P22455). Particulars: at 0.1 µM.
Sequence of Fibroblast growth factor receptor 4 (Homo sapiens) (P22455 22-802 limits assumed): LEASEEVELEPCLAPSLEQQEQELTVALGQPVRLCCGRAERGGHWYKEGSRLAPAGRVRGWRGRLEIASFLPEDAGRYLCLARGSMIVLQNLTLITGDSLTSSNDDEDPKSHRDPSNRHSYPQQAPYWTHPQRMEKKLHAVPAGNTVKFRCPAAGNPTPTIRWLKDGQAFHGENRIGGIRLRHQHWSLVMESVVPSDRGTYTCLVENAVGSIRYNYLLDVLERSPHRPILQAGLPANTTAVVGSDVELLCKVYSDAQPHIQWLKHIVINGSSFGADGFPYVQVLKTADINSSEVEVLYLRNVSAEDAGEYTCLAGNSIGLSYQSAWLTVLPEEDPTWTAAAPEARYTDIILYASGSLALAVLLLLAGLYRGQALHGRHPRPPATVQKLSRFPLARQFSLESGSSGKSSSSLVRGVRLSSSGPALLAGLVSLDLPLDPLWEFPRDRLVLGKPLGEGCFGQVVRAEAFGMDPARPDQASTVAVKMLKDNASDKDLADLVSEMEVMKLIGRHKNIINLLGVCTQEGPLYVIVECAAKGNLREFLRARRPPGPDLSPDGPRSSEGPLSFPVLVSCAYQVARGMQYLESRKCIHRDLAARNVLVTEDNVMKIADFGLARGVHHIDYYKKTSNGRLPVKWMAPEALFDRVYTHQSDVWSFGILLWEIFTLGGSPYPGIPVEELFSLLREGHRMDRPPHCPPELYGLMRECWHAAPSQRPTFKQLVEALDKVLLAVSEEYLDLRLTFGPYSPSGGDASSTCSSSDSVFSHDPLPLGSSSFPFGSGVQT

Sequence of Receptor tyrosine-protein kinase erbB-4 (Homo sapiens) (Q15303 whole entry): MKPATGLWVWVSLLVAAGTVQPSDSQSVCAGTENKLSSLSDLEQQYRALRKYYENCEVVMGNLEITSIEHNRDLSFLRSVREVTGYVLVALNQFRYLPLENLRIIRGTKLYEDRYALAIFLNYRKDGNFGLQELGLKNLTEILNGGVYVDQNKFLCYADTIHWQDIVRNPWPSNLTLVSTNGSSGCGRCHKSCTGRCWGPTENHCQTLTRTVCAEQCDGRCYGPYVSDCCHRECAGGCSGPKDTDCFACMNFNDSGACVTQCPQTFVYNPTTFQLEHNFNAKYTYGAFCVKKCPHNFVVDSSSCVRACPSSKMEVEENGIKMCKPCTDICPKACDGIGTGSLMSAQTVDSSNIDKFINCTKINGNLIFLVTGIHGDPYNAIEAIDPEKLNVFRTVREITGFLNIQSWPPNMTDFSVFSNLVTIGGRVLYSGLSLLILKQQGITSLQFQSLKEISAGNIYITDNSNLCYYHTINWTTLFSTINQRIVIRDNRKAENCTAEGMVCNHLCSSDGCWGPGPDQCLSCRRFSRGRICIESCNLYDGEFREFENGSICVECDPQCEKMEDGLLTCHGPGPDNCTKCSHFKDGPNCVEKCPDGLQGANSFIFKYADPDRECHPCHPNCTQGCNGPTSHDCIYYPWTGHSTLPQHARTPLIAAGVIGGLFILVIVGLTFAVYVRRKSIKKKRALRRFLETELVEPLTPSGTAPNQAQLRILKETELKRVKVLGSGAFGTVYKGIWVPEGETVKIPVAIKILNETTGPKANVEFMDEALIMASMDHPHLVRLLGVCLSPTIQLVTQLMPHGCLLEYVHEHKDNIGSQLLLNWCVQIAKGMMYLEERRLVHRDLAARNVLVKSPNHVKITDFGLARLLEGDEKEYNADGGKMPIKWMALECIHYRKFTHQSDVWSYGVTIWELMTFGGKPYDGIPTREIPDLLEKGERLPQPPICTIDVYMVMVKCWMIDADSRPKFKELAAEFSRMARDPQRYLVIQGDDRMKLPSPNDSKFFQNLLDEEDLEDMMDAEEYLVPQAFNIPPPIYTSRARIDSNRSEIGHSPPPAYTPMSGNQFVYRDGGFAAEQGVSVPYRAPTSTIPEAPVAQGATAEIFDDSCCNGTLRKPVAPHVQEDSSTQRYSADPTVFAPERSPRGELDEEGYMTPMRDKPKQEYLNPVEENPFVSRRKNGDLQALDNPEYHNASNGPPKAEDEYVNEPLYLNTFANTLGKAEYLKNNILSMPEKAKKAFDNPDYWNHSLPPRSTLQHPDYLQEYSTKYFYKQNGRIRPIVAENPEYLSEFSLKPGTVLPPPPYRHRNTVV
Sequence of Fibroblast growth factor receptor 2 (Homo sapiens) (P21802 22-821 limits assumed): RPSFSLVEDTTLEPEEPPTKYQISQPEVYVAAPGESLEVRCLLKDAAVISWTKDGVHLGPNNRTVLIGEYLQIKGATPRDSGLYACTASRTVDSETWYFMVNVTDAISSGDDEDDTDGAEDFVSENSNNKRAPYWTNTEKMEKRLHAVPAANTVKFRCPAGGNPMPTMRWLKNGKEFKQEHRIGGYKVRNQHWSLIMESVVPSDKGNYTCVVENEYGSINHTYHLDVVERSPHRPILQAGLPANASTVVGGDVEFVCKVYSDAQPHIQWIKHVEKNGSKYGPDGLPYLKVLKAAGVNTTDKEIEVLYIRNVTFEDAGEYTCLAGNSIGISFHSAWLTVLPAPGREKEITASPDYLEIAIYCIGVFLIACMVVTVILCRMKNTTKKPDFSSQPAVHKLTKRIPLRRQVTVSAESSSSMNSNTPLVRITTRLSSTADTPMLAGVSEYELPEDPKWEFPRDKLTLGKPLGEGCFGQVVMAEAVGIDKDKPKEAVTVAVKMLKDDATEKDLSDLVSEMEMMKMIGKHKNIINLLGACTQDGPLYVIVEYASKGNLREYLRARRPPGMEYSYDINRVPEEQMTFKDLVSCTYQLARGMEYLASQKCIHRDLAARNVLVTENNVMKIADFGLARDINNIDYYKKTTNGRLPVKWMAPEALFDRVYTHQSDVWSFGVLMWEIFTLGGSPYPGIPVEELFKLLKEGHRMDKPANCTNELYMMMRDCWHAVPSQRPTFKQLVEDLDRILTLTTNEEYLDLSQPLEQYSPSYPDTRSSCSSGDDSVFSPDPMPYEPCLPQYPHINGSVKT
Sequence of Fibroblast growth factor receptor 3 (Homo sapiens) (P22607 23-806 limits assumed): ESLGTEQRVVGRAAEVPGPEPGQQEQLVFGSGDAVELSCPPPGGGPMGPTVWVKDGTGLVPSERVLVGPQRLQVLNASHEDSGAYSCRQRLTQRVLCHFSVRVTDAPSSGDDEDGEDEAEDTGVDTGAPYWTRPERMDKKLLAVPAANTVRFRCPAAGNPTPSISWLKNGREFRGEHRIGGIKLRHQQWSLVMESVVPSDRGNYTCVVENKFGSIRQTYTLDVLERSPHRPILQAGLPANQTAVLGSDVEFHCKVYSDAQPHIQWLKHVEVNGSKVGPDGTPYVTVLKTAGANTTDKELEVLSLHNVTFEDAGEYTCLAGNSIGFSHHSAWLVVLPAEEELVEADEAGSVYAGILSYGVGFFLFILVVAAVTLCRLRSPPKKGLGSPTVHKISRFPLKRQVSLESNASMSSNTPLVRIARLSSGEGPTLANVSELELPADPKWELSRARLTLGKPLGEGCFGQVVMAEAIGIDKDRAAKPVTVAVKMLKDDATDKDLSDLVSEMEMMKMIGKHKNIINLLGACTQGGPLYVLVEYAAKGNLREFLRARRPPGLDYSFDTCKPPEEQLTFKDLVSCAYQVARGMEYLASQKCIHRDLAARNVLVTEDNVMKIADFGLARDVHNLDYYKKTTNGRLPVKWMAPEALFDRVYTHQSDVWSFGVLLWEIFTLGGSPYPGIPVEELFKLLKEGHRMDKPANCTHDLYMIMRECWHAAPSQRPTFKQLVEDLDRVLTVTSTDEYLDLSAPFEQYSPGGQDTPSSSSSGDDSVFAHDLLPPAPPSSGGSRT
Sequence of Receptor tyrosine-protein kinase erbB-2 (Homo sapiens) (P04626 whole entry): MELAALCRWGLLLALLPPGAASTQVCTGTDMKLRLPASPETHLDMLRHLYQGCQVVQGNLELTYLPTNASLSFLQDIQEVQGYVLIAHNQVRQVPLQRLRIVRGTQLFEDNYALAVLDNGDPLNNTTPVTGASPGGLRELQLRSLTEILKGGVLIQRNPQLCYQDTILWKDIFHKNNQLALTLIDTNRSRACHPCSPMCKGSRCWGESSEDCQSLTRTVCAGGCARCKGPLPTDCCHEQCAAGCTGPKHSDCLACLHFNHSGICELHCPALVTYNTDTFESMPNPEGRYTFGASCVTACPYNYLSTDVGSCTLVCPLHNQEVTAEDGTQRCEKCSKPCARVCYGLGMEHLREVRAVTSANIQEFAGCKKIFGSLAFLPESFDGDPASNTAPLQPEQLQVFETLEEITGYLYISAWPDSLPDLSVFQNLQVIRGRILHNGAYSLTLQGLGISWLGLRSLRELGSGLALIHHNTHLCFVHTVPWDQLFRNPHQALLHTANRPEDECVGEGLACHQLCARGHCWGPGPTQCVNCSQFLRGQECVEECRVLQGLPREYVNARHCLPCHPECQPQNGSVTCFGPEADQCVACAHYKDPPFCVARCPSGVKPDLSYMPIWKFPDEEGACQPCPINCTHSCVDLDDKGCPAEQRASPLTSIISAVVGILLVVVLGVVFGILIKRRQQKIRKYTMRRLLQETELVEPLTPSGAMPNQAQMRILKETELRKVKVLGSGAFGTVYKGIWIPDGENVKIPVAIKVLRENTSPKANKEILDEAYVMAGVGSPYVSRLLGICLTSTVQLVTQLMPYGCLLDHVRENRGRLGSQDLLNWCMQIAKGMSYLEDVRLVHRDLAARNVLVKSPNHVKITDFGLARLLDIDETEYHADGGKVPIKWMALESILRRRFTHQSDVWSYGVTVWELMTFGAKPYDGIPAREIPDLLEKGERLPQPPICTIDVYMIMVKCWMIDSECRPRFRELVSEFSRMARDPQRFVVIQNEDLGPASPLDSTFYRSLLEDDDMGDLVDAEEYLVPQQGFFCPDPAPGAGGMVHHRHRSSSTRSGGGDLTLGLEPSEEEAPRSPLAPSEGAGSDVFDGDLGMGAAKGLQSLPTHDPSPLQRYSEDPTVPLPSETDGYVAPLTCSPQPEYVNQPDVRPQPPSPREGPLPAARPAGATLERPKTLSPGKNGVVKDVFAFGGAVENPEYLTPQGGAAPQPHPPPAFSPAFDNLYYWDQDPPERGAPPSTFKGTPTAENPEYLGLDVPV

For orientation: inhibition means the change of the read-out against control, counted positive when it falls. For the compound `COc1ccc2cc(-c3c(-c4ccncc4)nc(-c4ccc(S(C)(=O)=O)cc4C)n3C)ccc2c1`, the inhibition in assay [1] is 12.5%; in assay [2] it was 7.13%; in assay [3], 10.9%; in assay [4], 4.32%; in assay [5], 14.2%; in [6], 5.67%. Further, the inhibition in [7] was determined as 8.01%; in [8], 15%; in [9] it was 44.4%; in assay [10], 3.19%; in [11], 6.59%; in [12], 3.14%. Further, the inhibition is 3.35% in assay [13]; 2.35% in assay [14]; 6.54% in [15]; 3.92% in assay [16]; 6.16% in assay [17]; 4.02% in assay [18]. Moreover, the inhibition is 6.07% in [19] and -7.02% in assay [20].

For the compound `CCC(=O)Nc1ccc(C)c(-c2ccc(C(=O)NCC3CC3)cc2)c1`, the inhibition in [1] is 7.83%; in [2], 2.63%; in assay [3] it was 4.65%; in [4] it was 0.55%; in assay [5] it was 1.51%; in [6], 2.99%. Besides, the inhibition in [7] is 3.96%; in [8], 9.79%; in assay [9], 13.9%; in [10] it was -0.76%; in assay [11], 1.35%; in assay [12] it was 3.63%. For the same compound, the inhibition in [13] was found to be 2.61%; in [14] it was 2.39%; in assay [15], 4.4%; in assay [16], 3.64%; in [17] it was 5.39%; in assay [18], 2.42%. Further, the inhibition in assay [19] is 2.89%; in assay [20], 2.19%.

As for `CNC(=O)c1cncc(/C=C/c2c(C)cccc2C)c1`, the inhibition in [1] was 65.9%; in assay [2], -1%; in [3], 2.29%; in assay [4], 7.98%; in assay [5], 45.7%; in [6] it was -0.21%. In addition, the inhibition in [7] was 1.84%; in assay [8] it was -1.45%; in assay [9], 2.45%; in assay [10], 1.13%; in [11] it was 3.37%; in assay [12], -0.51%. Also, the inhibition in assay [13] was -0.68%; in [14], -3.96%; in [15], -3.96%; in assay [16], -3.46%; in assay [17] it was -2.09%; in assay [18], -2.67%. Also, the inhibition was -3.86% in assay [19] and -4.63% in assay [20].

Regarding `COc1cc(N2CCN(C(C)C)CC2)ccc1Nc1nc(Nc2ccc(F)cc2C(=O)NC[C@@H](O)CO)c2cc[nH]c2n1`, the inhibition in [1] is 6.9%; in assay [2], 0.85%; in assay [3], -0.23%; in assay [4], -2.73%; in [5], -3.91%; in [6], 3.24%. For the same compound, the inhibition in [7] stood at 10.5%; in assay [8] it was 9.31%; in assay [9], 15.7%; in assay [10], 17.7%; in [11], 60.2%; in [12], 4.45%. For the same compound, the inhibition in assay [13] is 20.1%; in [14], -0.71%; in [15] it was 5.9%; in [16] it was 1.11%; in [17], 1.86%; in assay [18] it was 1.06%. For the same compound, the inhibition was 3.63% in assay [19] and -2.86% in [20].

With `COc1ccc(-c2ccc3c(NC(=O)C4CC4)n[nH]c3n2)cc1`, the inhibition in assay [1] is 5.25%; in [2], 3.22%; in assay [3], 2.79%; in assay [4], 1.54%; in assay [5], -0.15%; in assay [6] it was 2.9%. Also, the inhibition in assay [7] worked out at 3.27%; in [8], 4.2%; in assay [9], 3.94%; in assay [10] it was 2%; in assay [11], 3.63%; in assay [12] it was 0.69%. Besides, the inhibition in assay [13] was 0.62%; in assay [14], -1.21%; in assay [15] it was 0.21%; in [16], 0.09%; in assay [17], 0.42%; in [18] it was 1.8%. The inhibition is 0.95% in assay [19] and -0.34% in assay [20].

Take `NS(=O)(=O)c1ccc(N/N=C2\C(=O)Nc3ccc(-c4cnco4)cc32)cc1`: the inhibition in assay [1] is 7.61%; in assay [2] it was -2.23%; in [3], -3.53%; in [4] it was -2.49%; in assay [5], -0.26%; in assay [6], 4.9%. For the same compound, the inhibition in [7] was 13.6%; in assay [8], 5.79%; in assay [9], 14.2%; in assay [10] it was 1.03%; in assay [11], 0.94%; in assay [12], 0.3%. Also, the inhibition is 0.19% in [13]; -2.98% in assay [14]; 2.6% in assay [15]; -0.2% in [16]; 15.2% in assay [17]; -0.63% in [18]. Further, the results for the inhibition in assay [19] and in [20] were 10.1% and -3.55%, respectively.

As for `Fc1ccc(-c2ncn(C3CCNCC3)c2-c2ccnc(Oc3ccc(F)c(F)c3)n2)cc1`, the inhibition in assay [1] is 8.76%; in assay [2], -0.46%; in assay [3] it was 1.58%; in assay [4] it was -4.11%; in assay [5] it was 0.57%; in assay [6], 3.82%. Moreover, the inhibition in assay [7] came to 3.63%; in [8], 1.82%; in assay [9], 5.03%; in assay [10] it was 1.43%; in assay [11], 3.96%; in [12] it was 2.73%. Also, the inhibition is 2.2% in [13]; -3.39% in assay [14]; 0.21% in assay [15]; 0.37% in assay [16]; 2.12% in assay [17]; 0.74% in assay [18]. Also, the inhibition in assay [19] is 2.67%; in assay [20], -2.57%.

Source of the values: ChEMBL document CHEMBL1961873, “Compounds: GSK PKIS; Assays: Nanosyn kinase panel” (2012).
